Shown is part of a subset that was picked to be rich in hits.
miR-122 inh: raises miR-122 sensor activity in Huh7 cells | activation, % at 12.5 µM | Huh7 psiCHECK-miR122 Renilla luciferase sensor, 48 h | hit rate 0.14% among 340,000;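 active = mean activation of 30% or more, with every replicate also reaching 30%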;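 also: 0% = median of neutral control wells and 100% = median of positive control wells; higher luciferase signal means stronger suppression of miR-122 activity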
* = called active by the depositor.

CCC(=O)N(C)C[C@@H]1Oc2ncc(C#C[C@@H](C)O)cc2C(=O)N([C@@H](C)CO)C[C@@H]1C was read as miR-122 inh 0.
Screening COCC#Cc1cnc2c(c1)C(=O)N([C@@H](C)CO)C[C@@H](C)[C@H](CN(C)C(=O)Nc1ccc(OC)cc1)O2 returned miR-122 inh 2.
`C[C@@H]1CN([C@@H](C)CO)C(=O)c2cc(C#CC3(O)CCCC3)cnc2O[C@H]1CN(C)C(=O)Cc1ccccc1` gave miR-122 inh -4.
CC(C)C#Cc1ccc2c(c1)O[C@@H](CN(C)C(=O)CC1CC1)[C@H](C)CN([C@H](C)CO)S2(=O)=O was read as miR-122 inh 3.
Screening COc1cccc(CNC(=O)C[C@@H]2CC[C@H]3[C@H](COc4ccc(NS(=O)(=O)c5ccccc5F)cc4C(=O)N3C)O2)c1 returned miR-122 inh 37*.
For CCC(=O)N(C)C[C@H]1Oc2cc(-c3cccnc3)ccc2S(=O)(=O)N([C@@H](C)CO)C[C@H]1C the results were miR-122 inh 2.
COc1cccc(NC(=O)N(C)C[C@H]2Oc3ncc(C#Cc4ccccc4)cc3C(=O)N([C@@H](C)CO)C[C@H]2C)c1 was read as miR-122 inh 5.
CC(C)C#Cc1cnc2c(c1)C(=O)N([C@H](C)CO)C[C@@H](C)[C@@H](CN(C)Cc1ccccn1)O2 was read as miR-122 inh 5.
For O=C(Cn1c(=O)c2ccccc2n(CC(=O)N2CCCCC2)c1=O)N1CCCCC1 the results were miR-122 inh 60*.
Screening CO[C@@H]1CN(C)C(=O)c2ccc(NC(=O)C3CCC3)cc2OC[C@H](C)NC[C@@H]1C returned miR-122 inh -4.
`CC(=O)N1[C@H](CNC(=O)C2CC2)[C@H](c2ccc(-c3ccccc3)cc2)[C@@H]1CO` gave miR-122 inh -150.
`COCC(=O)N(C)C[C@H]1Oc2cc(C#CC3CC3)ccc2S(=O)(=O)N([C@H](C)CO)C[C@@H]1C` gave miR-122 inh -2.
Screening Cc1ccc(S(=O)(=O)c2ccc([N+](=O)[O-])cn2)cc1 returned miR-122 inh 33*.
`C[C@H]1CN([C@@H](C)CO)C(=O)c2cccc(NC(=O)Nc3ccccc3)c2O[C@@H]1CN(C)Cc1ccc(C(=O)Nc2ccccc2N)cc1` gave miR-122 inh -153.
`Cc1ccc(S(=O)(=O)Nc2cccc3cccnc23)c([N+](=O)[O-])c1` gave miR-122 inh -100.
COCC(=O)N(C)C[C@@H]1Oc2ncc(C#Cc3ccncc3)cc2C(=O)N([C@@H](C)CO)C[C@H]1C was read as miR-122 inh -1.
For C/C=C/c1ccc2c(c1)O[C@@H](CN(C)C(=O)CC1CC1)[C@@H](C)CN([C@H](C)CO)S2(=O)=O the results were miR-122 inh -6.
C[C@H]1CN([C@@H](C)CO)S(=O)(=O)c2ccc(Br)cc2O[C@H]1CN(C)CC1CCOCC1 was read as miR-122 inh -2.
For C[C@@H]1CN([C@@H](C)CO)S(=O)(=O)c2ccc(C3=CCCCC3)cc2O[C@@H]1CN(C)C(=O)Nc1ccc2c(c1)OCO2 the results were miR-122 inh 46*.
Screening COCC(=O)N(C)C[C@@H]1Oc2cc(-c3cccc(F)c3)ccc2S(=O)(=O)N([C@@H](C)CO)C[C@H]1C returned miR-122 inh -2.
Screening COCC(=O)N(C)C[C@H]1Oc2cc(-c3ccccc3)ccc2S(=O)(=O)N([C@@H](C)CO)C[C@@H]1C returned miR-122 inh -13.
COc1ccccc1-c1ccc2c(c1)O[C@H](CN(C)S(=O)(=O)c1ccccc1)[C@H](C)CN([C@@H](C)CO)S2(=O)=O was read as miR-122 inh -17.
Screening CCCNC(=O)N(C)C[C@@H]1Oc2cc(C#CC(C)C)ccc2S(=O)(=O)N([C@H](C)CO)C[C@H]1C returned miR-122 inh -10.
`COc1ccc(NS(=O)(=O)c2cccc(NC(=O)COc3ccccc3[N+](=O)[O-])c2)cc1` gave miR-122 inh -146.
C[C@H](CO)N1C[C@H](C)[C@@H](CN(C)C(=O)C2CCCCC2)Oc2ncc(C3=CCCC3)cc2C1=O was read as miR-122 inh 2.
Screening CCCNC(=O)NC[C@@H]1[C@@H](c2ccc(C3=CCCC3)cc2)[C@H](CO)N1C(=O)CC returned miR-122 inh -343.
`CCCN(C)C[C@@H]1Oc2ncc(-c3ccccc3OC)cc2C(=O)N([C@H](C)CO)C[C@@H]1C` gave miR-122 inh -18.
`C[C@H](CO)N1C[C@H](C)[C@H](CN(C)Cc2cccc(C(=O)O)c2)Oc2ncc(C#CCc3ccccc3)cc2C1=O` gave miR-122 inh -10.
Screening COc1ccc(-c2cnc3c(c2)C(=O)N([C@H](C)CO)C[C@@H](C)[C@H](CN(C)C(=O)C2CCOCC2)O3)cc1 returned miR-122 inh -1.
`Cc1ccc(-c2ccc3c(c2)O[C@H](CN(C)C(=O)CC2CC2)[C@H](C)CN([C@H](C)CO)S3(=O)=O)cc1` gave miR-122 inh 40*.
For C/C=C/c1cnc2c(c1)C(=O)N([C@@H](C)CO)C[C@@H](C)[C@@H](CN(C)C(=O)Cc1cccnc1)O2 the results were miR-122 inh -5.
Screening C[C@H]1CN([C@@H](C)CO)S(=O)(=O)c2ccc(C#CC3CC3)cc2O[C@H]1CN(C)C(=O)C1CC1 returned miR-122 inh -14.
`Cc1cc(C(=O)Nc2cccc3c2O[C@@H](CN(C)CC2CCCCC2)[C@@H](C)CN([C@H](C)CO)C3=O)n(C)n1` gave miR-122 inh -97.
`Cc1ccc(-c2ccc3c(c2)O[C@@H](CN(C)C(=O)NC(C)C)[C@H](C)CN([C@H](C)CO)S3(=O)=O)cc1` gave miR-122 inh -28.
COc1ccc(C#Cc2ccc3c(c2)O[C@@H](CN(C)C)[C@H](C)CN([C@@H](C)CO)S3(=O)=O)cc1 was read as miR-122 inh 6.
`COc1ccc(C#Cc2cnc3c(c2)C(=O)N([C@@H](C)CO)C[C@@H](C)[C@H](CN(C)CC2CCCC2)O3)cc1` gave miR-122 inh 7.
`CC(=O)N(C)C[C@@H]1[C@@H](c2ccc(-c3cccnc3)cc2)[C@H](CO)N1C(=O)C1CC1` gave miR-122 inh -258.
CN(C)c1ccc(/C=C/c2ccc3ccccc3[n+]2C)cc1 was read as miR-122 inh 49*.
For COc1ccccc1S(=O)(=O)N(C)C[C@H]1Oc2cc(/C=C/c3ccccc3)ccc2S(=O)(=O)N([C@H](C)CO)C[C@@H]1C the results were miR-122 inh -52.
COc1cccc(CN(C(=O)Cc2c[nH]c3ccccc23)C(C(=O)NC2CCCCC2)c2cccs2)c1 (centres undefined) was read as miR-122 inh -240.
COc1ccc(S(=O)(=O)N(C)C[C@H]2Oc3ccc(NC(=O)Nc4ccc(C(F)(F)F)cc4)cc3C(=O)N([C@@H](C)CO)C[C@H]2C)cc1 was read as miR-122 inh -111.
`Cc1ccc(Cn2c(NS(=O)(=O)c3ccccc3)nc3ccccc32)cc1` gave miR-122 inh -106.
`COc1cccc(-c2ccc3c(c2)O[C@@H](CN(C)CC2CC2)[C@@H](C)CN([C@@H](C)CO)S3(=O)=O)c1` gave miR-122 inh 4.
`C[C@H]1CN([C@@H](C)CO)C(=O)c2cccc(NC(=O)C3CCCCC3)c2O[C@@H]1CN(C)Cc1ccc(C(F)(F)F)cc1` gave miR-122 inh -94.
For C[C@H](CO)N1C[C@H](C)[C@@H](CN(C)CC2CCCCC2)Oc2c(NC(=O)c3ccncc3)cccc2C1=O the results were miR-122 inh -127.

Screening results (PubChem BioAssay)
